36 compounds from PubChem BioAssay can be followed below.

For one test, the system named is XIP peptide (Xip251-270). Description: compounds binding XIP fragment 251-270 – biochemical, small-molecule microarray, fluorescence 635/667 nm, 0.5 µg/mL protein, primary screen (AID 1183). The settings on record: fluorescence 635 nm, higher = more signal.
Turning to `CO[C@@H]1COC(=O)CC=C[C@@H](C)[C@@H]2C=C[C@H](O)[C@@H](COC(=O)CC=C[C@H]1C)O2`, the composite z-score is 0.853.
Same read-out and setting: then `CC(C)[C@@H](OCc1ccccc1)[C@H](C)C=NOC[C@@H](O)COCc1ccco1`, with -0.273.
The same measure, in the same setting: the result for `O=C1C[C@@H](O)[C@@H](O)[C@@H]2[C@@H]3C(=O)N(c4cccc(Oc5ccccc5)c4)C(=O)[C@@H]3CC[C@H]12` reads 0.111.
Same read-out and setting: then `CC(C)CON=C1C[C@@H](O)[C@@H](O)[C@@H]2[C@@H]3C(=O)N(C4CCCCC4)C(=O)[C@@H]3CC[C@H]12`, with 0.793; and `CO[C@@H]1COC(=O)[C@@H](C)NC(=O)CC=C[C@@H](C)[C@H](NS(=O)(=O)c2ccc(C)cc2)COC(=O)[C@H](C)NC(=O)CC=C[C@H]1C`, with 0.113.
On to `C[C@H]1CC[C@H]2C(=O)OC(CO)CN2[C@@H]1c1ccc(Br)cc1` (some centres not stated), for which the composite z-score worked out at 0.115.

Tested on in the next test: not listed separately
As to the kind of experiment: blood-stage malaria parasite viability loss – strain 3D7, DAPI fluorescence, 100 nL, primary screen (AID 1184).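 Note: parasites grown inside human red blood cells in medium with human serum.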 The settings on record: P. falciparum 3D7 growth, 3 d, higher = more signal.
In the case of `CO[C@H]1COC(=O)[C@@H](Cc2ccccc2)NC(=O)[C@@H](C)COC(=O)CCC[C@@H]1C`, the z-score is -0.0331.
Same read-out and setting: then `C[C@H]1CC[C@H]2C(=O)O[C@H](COc3ccc(C(C)(C)C)cc3)CN2[C@@H]1c1ccc(Br)cc1`, with -0.398; and `CC(C)=NOC[C@@H](C)[C@H](OCc1ccccc1)C(C)C`, with -0.89.
Compound `CO[C@@H]1COC(=O)[C@H](CCSC)NC(=O)CC=C[C@@H](C)COC(=O)CCC[C@H]1C` registered a z-score of -0.766.
As for `C[C@@H](ON=C1[C@H]2CCn3c(=O)n(-c4ccccc4)c(=O)n3[C@H]2[C@H](O)[C@@H]2O[C@H]12)c1cn([C@@H]2COC[C@H]2O)nn1`, the z-score stood at 0.0979.
Still for that read-out and setting: the result for `Cc1ccc(S(=O)(=O)N[C@@H]2COC(=O)[C@@H](C)COC(=O)CC=C[C@H]2C)cc1` reads 0.393; that for `CCOC(=O)[C@H](Cc1ccccc1)NC(=O)CCC1CC(OC(=O)NCCc2ccc(F)cc2)CC2(CCCC(COC(=O)NCc3ccccc3)O2)O1` (some centres not stated), -1.64.
As to `CC(C)CON=C1C[C@@H](O)[C@@H](O)[C@@H]2[C@@H]3C(=O)N(C4CCCCC4)C(=O)[C@@H]3CC[C@@H]12`, the z-score is -0.398.
Compound `CCN1C(=O)[C@H]2[C@H]3[C@H](O)[C@H](O)CC(=NNC(=O)OCc4ccc(OC)cc4)[C@@H]3CC[C@H]2C1=O` registered a z-score of -0.18.
Same read-out and setting: then `COC(=O)[C@H]1O[C@@H](c2c(OC)c(OC)c(C)c(OC)c2OC)[C@H](C)[C@@H](O)[C@H]1C`, with 0.0136; and `CC(CCN1CCCCc2nc(C)c(C)cc21)=NO[C@H](C)c1cn([C@H](CO)Cc2ccccc2)nn1`, with -1.56.
Still for that read-out and setting: then `COC(=O)CC=C[C@H](C)[C@@H](OCc1cccc(Br)c1)[C@@H](C)[C@H](OC)C1CCCCC1`, with 0.536; and `C=C(C)C(=O)OCC1CN2[C@@H](CC[C@@H](C)[C@@H]2c2ccc(Br)cc2)C(=O)O1` (some centres not stated), with -0.19; and `CCC(=O)[C@@]1(O)C(=O)N2C(=C3C(=O)OCC[C@@H]31)N(Cc1ccccc1)C(C)=C(C(=O)OC)[C@H]2c1ccccc1`, with 0.663.
Same read-out and setting: the result for `COc1cccc([C@H]2Oc3ccc(OC)cc3C(=NO[C@H](C)c3cn([C@H](CO)Cc4ccccc4)nn3)[C@@H]2O)c1` reads 0.24; that for `O=C1C[C@@H](O)[C@@H](O)[C@@H]2[C@@H]3C(=O)N(Cc4ccccc4)C(=O)[C@@H]3CC[C@@H]12`, 0.328; that for `CCOC(=O)[C@H](Cc1ccccc1)NC(=O)CCC1CC(OC(=O)NCCc2ccc(F)cc2)CC2(CCCC(COC(=O)NCCc3ccccc3OC)O2)O1` (some centres not stated), -1.94.
The compound `O=C1C[C@@H](O)[C@@H](O)[C@@H]2[C@@H]3C(=O)N(Cc4ccc5c(c4)OCO5)C(=O)[C@@H]3CC[C@H]12` gave a z-score of 1.57.
Still for that read-out and setting: then `CCOC(=O)[C@H](CC(C)C)NC(=O)CCC1CC(OC(=O)NCCc2ccc(F)cc2)CC2(CCCC(COC(=O)NCCC(C)C)O2)O1` (some centres not stated), with -0.329.
The same measure, in the same setting: the result for `COC(=O)CC=C[C@@H](C)[C@@H](C=NO[C@@H](C)c1cn([C@H](CO)Cc2ccccc2)nn1)OC` reads 0.141; that for `C[C@@H](c1ccccc1)N1C(=O)[C@H]2[C@H]3[C@H](O)[C@H](O)CC(=O)[C@H]3CC[C@H]2C1=O`, 0.676; that for `CC(CCN1CCCCc2nc(C)c(C)cc21)=NOC[C@@H](C)[C@H](OCc1ccccc1)C(C)C`, 0.318.
On the same count and under the same terms, the result for `COC(=O)[C@@H]1CC[C@H](C)[C@@H](c2ccc(C)cc2)N1C(=O)c1ccc(C=NO[C@H](C)c2cn([C@@H]3COC[C@H]3O)nn2)cc1` reads -0.214; that for `C=CC[C@@H]1C=C[C@H](ON=C(C)CCC(=O)OC[C@H]2O[C@H](C#Cc3ccccc3)C=C[C@@H]2Oc2ccc(C)cc2)[C@@H](CO)O1`, 0.37; that for `CON=CC[C@@H]1C=C[C@H](OC(C)=O)[C@@H](COC(C)=O)O1`, 1.2.
On to `C=Cc1ccc([C@H]2N[C@H](C(=O)O)CC[C@@H]2C)cc1`, for which the z-score is 2.18.
`O=C(NN=C1C[C@@H](O)[C@@H](O)[C@@H]2[C@@H]3C(=O)N(C4CCCCC4)C(=O)[C@@H]3CC[C@@H]12)OCc1ccccc1`: the z-score was -0.321.
Same read-out and setting: then `COc1ccc(O[C@H]2C=C[C@@H](c3ccccc3)O[C@@H]2CON=C2[C@H]3CCn4c(=O)n(-c5ccccc5)c(=O)n4[C@H]3[C@H](O)[C@@H]3O[C@H]23)cc1`, with -0.725; and `CCOC(=O)[C@H](Cc1ccccc1)NC(=O)CCC1CC(OC(=O)NCc2cccc3ccccc23)CC2(CCCC(COC(=O)NCCC(C)C)O2)O1` (some centres not stated), with 0.0857; and `CC(=O)OC[C@H]1O[C@H](C#Cc2ccccc2)C=C[C@@H]1OC(C)=O`, with 0.0037.
Still for that read-out and setting: the result for `CO[C@@H]1COC(=O)CC=C[C@@H](C)[C@@H]2C=C[C@H](O)[C@@H](COC(=O)CC=C[C@H]1C)O2` reads 0.338; that for `CC(C)[C@@H](OCc1ccccc1)[C@H](C)C=NOC[C@@H](O)COCc1ccco1`, 1.4.
In turn, `O=C1C[C@@H](O)[C@@H](O)[C@@H]2[C@@H]3C(=O)N(c4cccc(Oc5ccccc5)c4)C(=O)[C@@H]3CC[C@H]12` came in with a z-score of 1.33.
`CC(C)CON=C1C[C@@H](O)[C@@H](O)[C@@H]2[C@@H]3C(=O)N(C4CCCCC4)C(=O)[C@@H]3CC[C@H]12` came in with a z-score of -0.0504.
Same read-out and setting: then `CO[C@@H]1COC(=O)[C@@H](C)NC(=O)CC=C[C@@H](C)[C@H](NS(=O)(=O)c2ccc(C)cc2)COC(=O)[C@H](C)NC(=O)CC=C[C@H]1C`, with 0.327.
Still for that read-out and setting: the result for `C[C@H]1CC[C@H]2C(=O)OC(CO)CN2[C@@H]1c1ccc(Br)cc1` (some centres not stated) reads -0.296.
